Pol eta inh-1: blocks human DNA polymerase eta activity | Q9Y253 | recombinant Pol eta, fluorescent DNA replication assay | Potency, µM (top dose mostly 114 µM), actives largely listed as inhibitors | 390,000 compounds, 1.2% hits
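Fluorescent replication assay: 50 nM final substrate added after a 15 min room-temperature compound preincubation with 10 nM enzyme. Signal taken at 0 min and again at 10 min.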
PGK inhibitor: T. brucei PGK inhibition; P07378; PGK/GAPDH coupled, Kinase-Glo luminescence, 60 min; Potency, µM (series often up to 57.5 µM), most hits filed as inhibitors; 380,000 compounds, 0.043% hits; note: nearly all actives have a fitted effect of over 60% in size
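Recombinant glycosomal PGK reaction used 1,3-bisphosphoglycerate generated in-well by GAPDH (100nM final) in 100mM TEA pH 7.6, 5mM MgCl2, 0.01% Tween-20. After 60 minutes at room temperature, ATP was read by Kinase-Glo Plus luminescence end-point.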
POLI inh: blocks human DNA polymerase iota activity; Pol iota fluorescent replication assay, 10 min; 390,000 compounds, 1% hits; Potency, µM (series often up to 115 µM), most hits filed as inhibitors
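Pol iota at 10 nM preincubated 15 min with compounds at room temperature; reaction started with fluorescent substrate, 50 nM final. Fluorescence read kinetically at 0 and 10 min; buffer-only wells as negative control.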
Pol kappa inh-1: DNA polymerase kappa (human) inhibition | 400,000 compounds, 0.53% hits | AID 588579 | Q9UBT6 | purified Pol kappa, fluorescent DNA synthesis assay, 10 min | Potency, µM (doses to about 107 µM), most hits filed as inhibitors
Target sequence (Q9UBT6 whole entry, looked up): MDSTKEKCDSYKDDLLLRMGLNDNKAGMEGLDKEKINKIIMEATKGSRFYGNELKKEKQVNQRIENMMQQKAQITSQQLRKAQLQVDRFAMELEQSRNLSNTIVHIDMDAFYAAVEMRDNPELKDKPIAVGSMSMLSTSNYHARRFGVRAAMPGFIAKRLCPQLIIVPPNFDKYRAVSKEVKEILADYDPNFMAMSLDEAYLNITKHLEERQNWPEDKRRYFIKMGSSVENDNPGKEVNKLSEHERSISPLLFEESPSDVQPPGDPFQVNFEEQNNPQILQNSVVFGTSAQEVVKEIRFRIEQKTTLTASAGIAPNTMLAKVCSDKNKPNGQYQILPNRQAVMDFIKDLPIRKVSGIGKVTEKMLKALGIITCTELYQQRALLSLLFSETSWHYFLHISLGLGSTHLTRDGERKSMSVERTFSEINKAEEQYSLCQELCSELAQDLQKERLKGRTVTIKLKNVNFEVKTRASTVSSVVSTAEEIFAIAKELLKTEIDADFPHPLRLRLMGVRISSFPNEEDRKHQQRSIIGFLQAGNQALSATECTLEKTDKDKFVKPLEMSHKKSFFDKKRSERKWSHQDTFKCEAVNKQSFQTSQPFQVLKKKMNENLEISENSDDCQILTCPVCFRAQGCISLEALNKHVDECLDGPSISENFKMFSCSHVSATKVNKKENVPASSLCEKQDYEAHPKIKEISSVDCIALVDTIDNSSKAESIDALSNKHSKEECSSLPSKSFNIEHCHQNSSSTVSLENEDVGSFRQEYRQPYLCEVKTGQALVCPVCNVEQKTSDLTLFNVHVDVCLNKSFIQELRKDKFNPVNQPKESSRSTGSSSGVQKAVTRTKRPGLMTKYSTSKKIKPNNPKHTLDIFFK
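Inhibition of 10 nM Pol kappa is measured by a fluorescent read-out at 0 and 10 min following addition of 50 nM substrate (final), with a 15-min room-temperature compound preincubation.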
FEN1 inh-1: blocks human flap endonuclease 1; P39748; Recombinant FEN1 flap cleavage, fluorescence, 15 min; Potency, µM (highest dose often 114 µM), most hits filed as inhibitors; 390,000 compounds, 0.35% hits; note: nearly all actives have a fitted effect of over 65% in size
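Concentration–response screening of FEN1 (10 nM): 15 min compound preincubation at room temperature, reaction started with 50 nM substrate and read at 0 and 15 min. Corrected, normalized data were fitted by a four-parameter Hill equation.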
Pol beta inh: DNA polymerase beta (human) inhibition; P06746; Pol beta primer extension/strand displacement, fluorescence kinetic; Potency, µM (titrated, usually from 114 µM), actives largely listed as inhibitors; 340,000 compounds, 1.3% hits
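Pol beta (10 nM) was preincubated with compound for 15 min at room temperature. The reaction was then started with 50 nM substrate and read immediately and after a further 10 min at room temperature.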
POLI cherry-pick: Confirm cherry-picked inhibitors of human polymerase iota | shares compounds with Pol kappa inh-1 | Pol iota primer extension, TAMRA/BHQ fluorescence | Potency, µM, hits mostly inhibitors | 1,500 compounds, 77% hits | AID 720496
Pol kappa inh-2: confirmation of human DNA polymerase kappa inhibitors | 920 compounds, 76% hits | purified Pol-kappa, fluorescent strand-displacement substrate | Potency, µM, actives largely listed as inhibitors | shares compounds with Pol eta inh-1
Pol eta inh-2: confirmation of human DNA polymerase eta inhibitors; shares compounds with Pol eta inh-1; Potency, µM, usual class: inhibitors; 2,600 compounds, 64% hits; Pol eta primer extension, TAMRA/BHQ fluorescence, 10 min
FEN1 inh-2: FEN1 inhibition, cherry-pick retest; shares compounds with FEN1 inh-1; FEN1 flap cleavage, TAMRA/BHQ2 fluorogenic DNA substrate; Potency, µM, most hits filed as inhibitors; 880 compounds, 79% hits; AID 720498; note: nearly all actives have a fitted effect of over 60% in size
Of the large screens only hits and unclear results are named; the others gave an inactive call (follow-up assays come after a bar, where shown). A selection: hits, their analogues and other compounds. The true share with any hit is near 2.4%. Calls come from the whole dose curve; as a rule, active = well fitted curve in the direction sought with a large enough effect; inconclusive = small, poorly fitted or top-dose-only effect, or another doubt; inactive = no such curve, though single readings can be large; an effect the other way counts as inactive or inconclusive.

O=C(NCc1cccnc1)C1CCN(S(=O)(=O)c2cc([N+](=O)[O-])ccc2Cl)CC1	none (no result: Pol beta inh)
COC1C(O)C(C)OC(OC2C(Oc3cccc4c(O)c5c(=O)oc6ccc(C)c7c(=O)oc(c34)c5c67)OC(C)C(O)C2O)C1O (stereo not given)	Pol eta inh-1 10µM, POLI inh inconclusive, Pol kappa inh-1 inconclusive, FEN1 inh-1 1.8µM (no result: Pol beta inh) | POLI cherry-pick 21 | Pol kappa inh-2 4.2 | Pol eta inh-2 43 | FEN1 inh-2 6
C=Cc1cc(OC)c2c(c1)c(=O)oc1c2cc(OC)c2c(O)ccc(C3OC(C)C(O)C(C)(O)C3O)c21 (stereo not given)	Pol eta inh-1 1.4µM, POLI inh 2.5µM, Pol kappa inh-1 4µM, FEN1 inh-1 1.3µM (no result: Pol beta inh) | POLI cherry-pick 4.7 | Pol eta inh-2 11 | FEN1 inh-2 1.7
CC(C)(CO)CNC1CCCN(C2Cc3ccccc3C2)C1 (stereo not given)	none
CCCCCCCCCC[n+]1cccc([C@@H]2CCCN2C)c1	none (no result: Pol eta inh-1, PGK inhibitor, POLI inh, FEN1 inh-1, Pol beta inh)
CCN1/C(=C/C=C/C2=[N+](CC)c3ccccc3C2(C)C)C(C)(C)c2ccccc21	Pol eta inh-1 32µM, PGK inhibitor inconclusive (no result: POLI inh, Pol kappa inh-1, FEN1 inh-1, Pol beta inh) | POLI cherry-pick 38 | Pol kappa inh-2 67 | Pol eta inh-2 67 | FEN1 inh-2 67
COc1cccc(OC)c1-c1nn2c(-c3n[nH]c4c3CCC4)nnc2s1	POLI inh 5µM, Pol kappa inh-1 79µM, FEN1 inh-1 inconclusive (no result: Pol eta inh-1, PGK inhibitor, Pol beta inh) | POLI cherry-pick inconclusive | Pol eta inh-2 inconclusive | FEN1 inh-2 inconclusive
CN1CC[C@@]2(c3cccc(O)c3)Cc3nc4ccccc4cc3C[C@H]2C1	none (no result: Pol eta inh-1, PGK inhibitor, POLI inh, FEN1 inh-1, Pol beta inh)
CNC(=O)O/N=C/C(C)(C)S(C)=O (stereo not given)	none (no result: Pol eta inh-1, PGK inhibitor, Pol beta inh)
CCOC(=O)c1ccc(N=Cc2c(O)n(-c3ccc(OC)cc3)c(=S)[nH]c2=O)cc1	Pol eta inh-1 inconclusive, FEN1 inh-1 inconclusive | POLI cherry-pick 3.8 | FEN1 inh-2 9.5
CC(C)CCNC(=O)CNC(=O)[C@@H](C)NC(=O)[C@@H](N)Cc1ccc(O)cc1	none (no result: Pol eta inh-1, PGK inhibitor, POLI inh, FEN1 inh-1, Pol beta inh)
Cc1ccc2c(C)c3ccc4ccccc4c3c[n+]2c1	Pol eta inh-1 inconclusive, POLI inh 79µM, Pol kappa inh-1 40µM, FEN1 inh-1 8.9µM (no result: Pol beta inh) | POLI cherry-pick 27 | Pol kappa inh-2 4.7 | FEN1 inh-2 6.7
O=C1NC(=O)N(Cc2ccco2)C(=O)/C1=C/C=C/c1ccco1	Pol eta inh-1 4µM, PGK inhibitor inconclusive, POLI inh inconclusive, Pol kappa inh-1 14µM, FEN1 inh-1 25µM, Pol beta inh inconclusive | POLI cherry-pick 6.7 | Pol eta inh-2 4.8 | FEN1 inh-2 43
CN1C(=O)C(=Cc2ccc(Sc3ccccc3)o2)C(=O)N(C)C1=S	Pol eta inh-1 45µM, POLI inh inconclusive, Pol kappa inh-1 inconclusive (no result: Pol beta inh) | POLI cherry-pick inconclusive | Pol kappa inh-2 17 | Pol eta inh-2 38 | FEN1 inh-2 85
O=C1NC(=S)N(C2CC2)C(=O)/C1=C/c1ccc2c(c1)CCN2CCCCl	Pol eta inh-1 7.9µM, POLI inh 22µM, Pol kappa inh-1 40µM, FEN1 inh-1 inconclusive, Pol beta inh 20µM | POLI cherry-pick 15 | Pol eta inh-2 19 | FEN1 inh-2 76

From PubChem
